We go through nine compounds from ChEMBL document CHEMBL4296182, “CO-ADD screening of NIH NCI Diversity Set V”.

For one assay, the system named is Staphylococcus aureus. The assay is described as follows: Antibacterial activity against Staphylococcus aureus MRSA ATCC 43300 (CO-ADD:GP_020); MIC in CAMBH media using NBS plates, by Resazurin F(560/590). The assay is classed as functional. The note with it: Concentration 20 uM, ASSAY_TEST Inhibition of Bacterial Growth, detection method Resazurin, Fluorescence (ex560/em590), MEDIA CAMHB, plate type 384well, CORNING #3640, time 18 hr.

For the next assay, the system named is Acinetobacter baumannii. Put plainly: Antibacterial activity against Acinetobacter baumannii ATCC 19606 (CO-ADD:GN_034); MIC in CAMBH media using NBS plates, by Resazurin F(560/590). The assay is classed as functional. The note with it: Concentration 20 uM, ASSAY_TEST Inhibition of Bacterial Growth, detection method Resazurin, Fluorescence (ex560/em590), MEDIA CAMHB, plate type 384well, CORNING #3640, time 18 hr.

The next assay relates to Escherichia coli. The assay is described as follows: Antibacterial activity against Escherichia coli ATCC 25922 (CO-ADD:GN_001); MIC in CAMBH media using NBS plates, by Resazurin F(560/590). The class given is functional. The settings on record: Concentration 20 uM, ASSAY_TEST Inhibition of Bacterial Growth, detection method Resazurin, Fluorescence (ex560/em590), MEDIA CAMHB, plate type 384well, CORNING #3640, time 18 hr. (In general: The colour change of resazurin is a common sign of viable cells or microbes.)

The subject of a further assay is Klebsiella pneumoniae. The settings on record: Concentration 20 uM; ASSAY_TEST Inhibition of Bacterial Growth; detection method Absorption (OD600); MEDIA CAMHB; plate type 384well; NBS; CORNING #3640; time 18 hr.
For a further assay, the system named is Candida albicans. The settings on record: 20 µM.
The test system of a further assay is Cryptococcus neoformans. The note with it: Concentration 20 uM; ASSAY_TEST Inhibition of Fungal Growth; detection method Resazurin; Absorption (OD600-OD570); plate type 384well; NBS; CORNING #3640.

For part of these data: Results with a measured potency or affinity are listed apart.

As a reminder, the Inhibition is the relative decrease from the control value, in per cent. For `CC(=O)Nc1cccc([As](=O)(c2cccc(NC(C)=O)c2)c2cccc(NC(C)=O)c2)c1`, the Inhibition was 0.93% with Staphylococcus aureus; 1.38% in the assay with Acinetobacter baumannii; -5.49% in the assay with Escherichia coli; 9.67% in the assay on Klebsiella pneumoniae; 0.37% in the assay on Candida albicans; -8.79% in the assay with Cryptococcus neoformans.
With `O=[As](O)(O)c1ccc(/N=N/c2ccc(O)cc2)cc1`, the Inhibition was -11.42% with Staphylococcus aureus; -13.35% with Acinetobacter baumannii; 0.89% in the assay on Escherichia coli; 15.09% in the assay on Klebsiella pneumoniae; 7.76% with Candida albicans; -3.57% in the assay on Cryptococcus neoformans.
In the case of `C[C@H]1[C@H](C)N1CC(O)Cn1ccnc1[N+](=O)[O-]` (some centres undefined), the Inhibition was 3.93% in the assay with Staphylococcus aureus; 7.84% in the assay with Acinetobacter baumannii; -2.75% in the assay on Escherichia coli; 19.25% in the assay with Klebsiella pneumoniae; 3.06% with Candida albicans; -3.91% in the assay with Cryptococcus neoformans.
With `CC(=O)Nc1ccc([As](=O)(O)c2ccc([N+](=O)[O-])cc2)cc1`, the Inhibition in the assay on Staphylococcus aureus is 12.11%; with Acinetobacter baumannii, 8.34%; in the assay with Escherichia coli, -3.43%; with Klebsiella pneumoniae, 10.87%; in the assay on Candida albicans, -1.88%; with Cryptococcus neoformans, 0.38%.
With `ClC1=C(Cl)C(Cl)=C(Cl)C1=C/C=C/c1ccccc1`, the Inhibition with Staphylococcus aureus is -15.24%; in the assay with Acinetobacter baumannii, -5.13%; with Escherichia coli, -15.65%; in the assay on Klebsiella pneumoniae it was 6.7%; with Candida albicans it was 5.69%; in the assay on Cryptococcus neoformans it was 2.88%.
Take `CCCC(=O)N(C)C1=Nc2ccc(Cl)cc2C(c2ccccc2)=[N+]([O-])C1`: the Inhibition is 11.96% with Staphylococcus aureus; 1.65% in the assay on Acinetobacter baumannii; -7.17% with Escherichia coli; 24.44% in the assay with Klebsiella pneumoniae; 4.49% in the assay with Candida albicans; -4.22% in the assay with Cryptococcus neoformans.
With `CC(C)CC(NC=O)C(=O)O.COc1cc2c(cc1OC)C13CCN4CC5=CCOC6CC(=O)N2C1C6C5CC43` (centres undefined), the Inhibition in the assay on Staphylococcus aureus was 7.19%; in the assay with Acinetobacter baumannii it was -2.08%; in the assay with Escherichia coli, 1.33%; with Klebsiella pneumoniae, 12.71%; in the assay with Candida albicans it was -1.26%; in the assay on Cryptococcus neoformans it was -3.45%.
With `CCN1CC2C3CCC(C)(O3)C2C1` (centres undefined), the Inhibition was 2.81% in the assay with Staphylococcus aureus; -6.99% with Acinetobacter baumannii; 12.74% in the assay on Escherichia coli; 12.11% in the assay on Klebsiella pneumoniae; 0.39% in the assay with Candida albicans; -3.82% in the assay on Cryptococcus neoformans.
For the compound `CCCCOP(=O)(OCCCC)C1(C)CC(=O)CC(C)(C)C1` (centres undefined), the Inhibition in the assay with Staphylococcus aureus is 5.73%; in the assay with Acinetobacter baumannii, -6.49%; with Escherichia coli it was -5.15%; in the assay with Klebsiella pneumoniae, 23.67%; in the assay with Candida albicans it was 1.05%; in the assay with Cryptococcus neoformans, -15.51%.
